Screening data: PubChem BioAssay, National Center for Advancing Translational Sciences (NCATS)
AmpC inh detg: blocks E. coli AmpC beta-lactamase in detergent assay; P00811; AmpC hydrolysis of nitrocefin, absorbance 480 nm, 0.01% Triton; Potency, µM (doses to about 114 µM), usual class: inhibitors; 370,000 tested, 0.041% active; also: nearly all actives have a fitted effect of over 25% in size
Target sequence (P00811 whole entry, looked up): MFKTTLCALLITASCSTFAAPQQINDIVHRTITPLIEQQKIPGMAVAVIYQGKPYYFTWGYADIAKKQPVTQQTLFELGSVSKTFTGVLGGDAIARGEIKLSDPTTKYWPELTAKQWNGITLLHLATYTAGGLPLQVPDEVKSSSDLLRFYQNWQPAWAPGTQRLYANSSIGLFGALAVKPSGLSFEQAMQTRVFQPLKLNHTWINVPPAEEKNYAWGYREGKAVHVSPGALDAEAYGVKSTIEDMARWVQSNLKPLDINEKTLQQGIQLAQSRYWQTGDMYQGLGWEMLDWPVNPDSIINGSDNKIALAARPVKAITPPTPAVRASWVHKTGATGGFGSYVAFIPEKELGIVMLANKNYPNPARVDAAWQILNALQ
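AmpC (5.3 nM in the dispensed reagent) in 20 mM phosphate pH 7.0 with 0.01% (detergent screen) or 0.0001% Triton X-100 was preincubated with compounds for 15 min at room temperature. Nitrocefin was then added from an 800 uM solution, and hydrolysis was followed at 480 nm.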
TbPYK inhibitor: blocks Trypanosoma brucei pyruvate kinase; TbPYK enzyme, Kinase-Glo Plus ATP luminescence, 45 min; Potency, µM (doses to about 76.8 µM), hits mostly inhibitors; 410,000 tested, 0.12% active; AID 624173; also: nearly all actives have a fitted effect of over 50% in size
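Activity of T. brucei pyruvate kinase was followed by Kinase-Glo Plus luminescence after the enzyme reacted 45 min at room temperature with 130 uM ADP (final) and substrate. Test compounds were added before ADP at multiple concentrations.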
Sm TGR inh: S. mansoni TGR enzyme inhibition. purified TGR, DTNB reduction, TNB absorbance 405 nm. 360,000 tested, 3% active. Q962Y6. Potency, µM (series often up to 114 µM), most hits filed as inhibitors. AID 485364; also: nearly all actives have a fitted effect of over 60% in size
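Kinetic colorimetric format: TGR-catalysed, NADPH-driven DTNB reduction monitored via TNB absorbance. Enzyme dispensed at 20 nM; compound exposure 15 min at room temperature before reaction start.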
SARS PLpro yeast-1: blocks SARS-CoV papain-like protease in a yeast assay; 330,000 tested, 0.19% active; S. cerevisiae expressing SARS-CoV PLpro, growth rescue; Potency, µM (titrated, usually from 32.9 µM), most hits filed as activators; AID 485353; calls by dose curve; also: nearly all actives have a fitted effect of over 55% in size
AmpC inh no detg: inhibitors of E. coli AmpC beta-lactamase without detergent | P00811 | AmpC nitrocefin hydrolysis, absorbance 480 nm, 0.0001% Triton | Potency, µM (doses to about 57.1 µM), most hits filed as inhibitors | 330,000 tested, 0.52% active | AID 485341; also: nearly all actives have a fitted effect of over 20% in size
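AmpC (5.3 nM in the dispensed reagent) in 20 mM phosphate pH 7.0 with 0.01% (detergent screen) or 0.0001% Triton X-100 was preincubated with compounds for 15 min at room temperature. Nitrocefin was then added from an 800 uM solution, and hydrolysis was followed at 480 nm.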
RE007 growth inh: less growth of the S. pombe RE007 Vpr strain | S. pombe RE007 Vpr strain, BacTiter-Glo ATP luminescence, 24 h | Potency, µM (titrated, usually from 92.2 µM), usual class: inhibitors | 360,000 tested, 0.21% active; active = well fitted falling curve with a large enough effect; inconclusive = small, poorly fitted or top-dose-only effect; inactive = no such curve, though single readings can be large or run the other way; also: nearly all actives have a fitted effect of over 50% in size
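Fission yeast strain RE007, carrying one chromosomally integrated HIV-1 vpr copy, was seeded at OD 0.01 in PMG+AL medium with 23 nL pinned compound. After 24 h at 30 °C and 99% humidity, viability was read by BacTiter-Glo luminescence.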
SARS PLpro yeast-2: Rescues yeast growth by inhibiting SARS-CoV PLpro; 1,000 tested, 19% active; calls only; shares compounds with SARS PLpro yeast-1; yeast expressing SARS-CoV PLpro, growth phenotype rescue; AID 652038; call rule not given here
Each line names hits and unclear results; the compound was inactive in the other large screens (follow-up assays come after a bar, where shown). In the library only some 3.3% were active in any assay of this set; here they are far more common. Unless noted, calls follow the shape of the dose curve; as a rule, active = well fitted curve in the direction sought with a large enough effect; inconclusive = small, poorly fitted or top-dose-only effect, or another doubt; inactive = no such curve, though single readings can be large; an effect the other way counts as inactive or inconclusive.

CCc1ccc(-n2c(=O)c3c4c(sc3n(Cc3ccccc3C#N)c2=O)CCC4)cc1	none (no result: SARS PLpro yeast-1, AmpC inh no detg, RE007 growth inh)
Cc1oc(-c2ccc(Cl)cc2)nc1CS(=O)CC(=O)NCc1ccc(Cl)cc1 (stereo not drawn)	Sm TGR inh inconclusive (no result: SARS PLpro yeast-1, AmpC inh no detg, RE007 growth inh)
Cc1cccc2cc(COC(=O)c3cccs3)c(=O)[nH]c12	SARS PLpro yeast-1 3.16µM | SARS PLpro yeast-2 inactive
CC(=O)Nc1sc(N/N=C/c2ccccc2)nc1-c1ccc(C)cc1	none
COc1ccc(/C=N\NC(=O)c2cc(O)c(O)c(O)c2)cc1CN1CCN(c2ccc(F)cc2)CC1	SARS PLpro yeast-1 12.6µM | SARS PLpro yeast-2 active
CCOC(=O)COc1cccc2c(=O)n(CC(=O)N3CCCCC3)ccc12	none
COc1cc(OC)c(NC(=O)c2c(C)oc3ncn(C)c(=O)c23)cc1Cl	none (no result: SARS PLpro yeast-1, AmpC inh no detg, RE007 growth inh)
CCOC(=O)c1oc2ccccc2c1CN1CCN(c2ccccc2)CC1	none
COc1ccccc1/C=C/CN1CCC(Oc2ccc(C(=O)N3CCCC3)cc2)CC1	none
O=S(=O)(Nc1ccc2nc(C(F)(F)F)[nH]c2c1)c1ccccc1	none
COc1cc(NC(=O)Cn2c(=O)cc(C)c3c(C)nn(-c4ccc(C)cc4)c32)cc(OC)c1	AmpC inh detg inconclusive (no result: SARS PLpro yeast-1, AmpC inh no detg, RE007 growth inh)
CC(C)c1ccc(N2C(=O)CS(=O)(=O)C23C(=O)N(Cc2cccc(F)c2)c2ccccc23)cc1 (stereo not drawn)	none (no result: SARS PLpro yeast-1, AmpC inh no detg, RE007 growth inh)
CCN(CC)c1ccc(/C=N/Nc2nc3ccccc3[nH]2)c(O)c1	SARS PLpro yeast-1 10µM | SARS PLpro yeast-2 active
CCN1C[C@@H]2[C@@H]3C(=O)N(C)C(=O)[C@@H]3[C@](CC)(C(=O)OC)N2C1=NC	SARS PLpro yeast-1 3.55µM (no result: AmpC inh detg, Sm TGR inh) | SARS PLpro yeast-2 inactive
Cc1ccc(C(C(=O)NCc2ccccc2)N(Cc2cccs2)C(=O)c2ccc3c(c2)OCCO3)cc1 (stereo not drawn)	AmpC inh detg inconclusive, SARS PLpro yeast-1 inconclusive | SARS PLpro yeast-2 inactive
Cc1[nH]n(-c2ccccc2)c(=O)c1C=Nc1ccc2[nH]c(=O)[nH]c2c1	none
Cc1cc(/C=C(\C#N)C(=O)NC2CCCCCC2)c(C)[nH]1	AmpC inh detg inconclusive, Sm TGR inh inconclusive, SARS PLpro yeast-1 12.6µM | SARS PLpro yeast-2 inactive
CCOC(=O)c1oc2ccccc2c1CN1CCN(C(=O)c2ccccc2)CC1	AmpC inh detg inconclusive, SARS PLpro yeast-1 3.55µM | SARS PLpro yeast-2 inactive
Cc1cccc(NC(=S)NCC2CCCO2)c1 (stereo not drawn)	SARS PLpro yeast-1 inconclusive | SARS PLpro yeast-2 inactive
CCC1(C(=O)OC)NC(c2ccco2)C2C(=O)N(c3ccccc3)C(=O)C21 (stereo not drawn)	none
COc1ccc(-n2cc(-c3ccccc3)c3c(N4CCCC(C)C4)ncnc32)cc1 (stereo not drawn)	none (no result: SARS PLpro yeast-1, AmpC inh no detg, RE007 growth inh)
CC(C)Nc1nc(NC(C)C)nc(OCCOC(=O)c2ccccc2)n1	SARS PLpro yeast-1 inconclusive | SARS PLpro yeast-2 inactive
COc1ccc(OC)c(C2C=C(C34CC5CC(CC(C5)C3)C4)NC(=S)N2)c1 (stereo not drawn)	SARS PLpro yeast-1 inconclusive | SARS PLpro yeast-2 active
Cc1nnc(N2CCC(C(=O)NCCC(C)C)CC2)c2nn(-c3ccc(Cl)cc3)c(C)c12	none (no result: SARS PLpro yeast-1, AmpC inh no detg, RE007 growth inh)
CN(C)c1ccc(/C=N\NC(=S)SCN2C(=O)C3CCC(C)(C2=O)C3(C)C)cc1 (stereo not drawn)	Sm TGR inh inconclusive, SARS PLpro yeast-1 12.6µM | SARS PLpro yeast-2 active
S=C(NNc1ccc2ccccc2c1)NC1CCCCC1	AmpC inh no detg inconclusive (no result: SARS PLpro yeast-1) | SARS PLpro yeast-2 inconclusive
CC(=O)N1CCc2cc(S(=O)(=O)NC(Cc3ccccc3)C(=O)Nc3ccc(C)cc3C)ccc21 (stereo not drawn)	none (no result: SARS PLpro yeast-1, AmpC inh no detg, RE007 growth inh)
CCN(CC)c1ccc(/C=N/NC(=O)Cc2cccs2)c(O)c1	SARS PLpro yeast-1 5.01µM | SARS PLpro yeast-2 inactive
COc1cccc(-c2nc(=S)c3c(n2Cc2ccco2)CCCC3)c1	Sm TGR inh inconclusive
CCOC(=O)C(C)S(=O)(=O)c1ccc(C(F)(F)F)cn1 (stereo not drawn)	SARS PLpro yeast-1 inconclusive | SARS PLpro yeast-2 inactive
O=C(OCC(=O)N1CCN(c2ccccc2)CC1)c1cccc(Cl)c1	SARS PLpro yeast-1 inconclusive | SARS PLpro yeast-2 inactive
O=C(NC(=S)NC1CCS(=O)(=O)C1)c1ccccc1 (stereo not drawn)	none
